According to PubChem BioAssay:
Active and inactive are the calls of the source. Unless noted, no rule for the calls is given here.

Key:
[1] = A549 cell viability effects, profiling panel, calcein-AM fluorescence, 48 h, basal (AID 1162); conditions: higher = more signal; also: test concentration not given here
[2] = adipocyte viability effects, profiling panel, cell-based, 3T3-L1 adipocytes, calcein-AM fluorescence, 48 h, basal (AID 1163); conditions: 3T3-L1 adipocytes viability, higher = more signal; also: test concentration not given here
[3] = HepG2 cell viability effects, profiling panel, calcein-AM fluorescence, 48 h, basal (AID 1164); conditions: higher = more signal; also: test concentration not given here
[4] = MM1S cell viability effects, profiling panel, calcein-AM fluorescence, 48 h, basal (AID 1165); conditions: higher = more signal;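 also: viability of MM1S multiple myeloma cells under basal unstimulated conditions; test concentration not given here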
[5] = basal RPMI8226 viability, no added stimulus, profiling panel, cell-based, calcein-AM fluorescence, 48 h, PK04 Diversity Set (AID 1166); conditions: RPMI8226 myeloma viability, higher = more signal;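 also: cells grown under basal conditions without added stimulus; test concentration not given here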
[6] = basal HepG2 mitochondrial membrane potential changes, profiling panel, cell-based, JC-1 fluorescence, 24 h, 100 nL compound (AID 1167); conditions: higher = more signal; also: test concentration not given here
[7] = basal 3T3-L1 adipocyte mitochondrial potential changes, profiling panel, cell-based, JC-1 fluorescence, 3T3-L1 adipocytes, 24 h, 100 nL compound (AID 1168); conditions: JC-1 mitochondrial fluorescence, higher = more signal, called active from +8 up or from −8 down; also: test concentration not given here
[8] = basal RPMI8226 mitochondrial membrane potential changes, profiling panel, cell-based, JC-1 fluorescence, 24 h, 100 nL compound (AID 1169); conditions: RPMI8226 myeloma, JC-1 mitochondrial potential fluorescence, higher = more signal; also: test concentration not given here
[9] = basal MM1S mitochondrial membrane potential changes, profiling panel, cell-based, JC-1 fluorescence, 24 h, 100 nL compound (AID 1170); conditions: higher = more signal; also: test concentration not given here
[10] = A549 lung cancer cell viability effects, profiling panel, resazurin fluorescence, 24 h, PK04 Diversity Set (AID 1171); conditions: higher = more signal, called active from +8 up or from −8 down; also: test concentration not given here
[11] = HepG2 liver cancer cell viability effects, profiling panel, resazurin fluorescence, 24 h, PK04 Diversity Set (AID 1172); conditions: higher = more signal; also: test concentration not given here
[12] = basal S. cerevisiae growth modulation, no modifier, primary screen, OD600, strain BY4716, 24 h, basal condition (AID 1173); conditions: OD600, 24 h, higher = more signal, called active from +8 up or from −8 down
[13] = MM1S myeloma cell viability, profiling panel, resazurin fluorescence, basal, 24 h, PK04 Diversity Set (AID 1174); conditions: higher = more signal, called active from +8 up or from −8 down;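 also: MM1S multiple myeloma cell line; test concentration not given here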
[14] = biological target: Dihydroorotate dehydrogenase (quinone), mitochondrial (Plasmodium falciparum (isolate 3D7)) (UniProt Q08210); assay: PfDHODH enzyme inhibitors, primary screen, biochemical, C-terminal His tag, absorbance 600 nm (AID 1175); conditions: DCIP absorbance 600 nm, higher = more signal, called active from +8 up or from −8 down;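 also: recombinant parasite enzyme with a five histidine tag at its C terminus; test concentration not given here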
[15] = P. aeruginosa biofilm formation inhibitors, primary screen, strain PAO1, LB-PBS medium, absorbance 600 nm (AID 1176); also: test concentration not given here; conditions: P. aeruginosa PAO1 growth/biofilm, A600, 12 h; higher = more signal
[16] = S. cerevisiae RM11-1a growth modifiers, primary screen, strain RM11-1a, OD600, basal, 24 h (AID 1177); conditions: OD600, 24 h, higher = more signal, called active from +8 up or from −8 down;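 also: cultures grown under basal conditions with no added stressor; test concentration not given here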
[17] = E. coli acrAB mutant growth effects, primary screen, E. coli filamentation inducers, strain DRC39, OD650, 24 h (AID 1178); conditions: higher = more signal, called active from +8 up or from −8 down;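 also: growth measured as culture turbidity by optical density at 650 nm; test concentration not given here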
[18] = E. coli acrAB mutant growth effects, primary screen, E. coli filamentation inducers, strain DRC39, OD650, 48 h (AID 1179);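 also: screen aims at cell division blockers that make cells filament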; conditions: E. coli DRC39 delta-acrAB growth, higher = more signal, called active from +8 up or from −8 down
[19] = RPMI8226 myeloma cell viability, profiling panel, resazurin fluorescence, basal, 24 h, PK04 Diversity Set (AID 1180); conditions: higher = more signal;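 also: RPMI8826 multiple myeloma cell line at 5000 cells per well; test concentration not given here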
[20] = biological target: E3 ubiquitin-protein ligase XIAP (Homo sapiens) (UniProt P98170); assay: XIAP binders, primary screen, biophysical, small-molecule microarray, fluorescence 635 nm (AID 1181); conditions: small-molecule microarray binding, higher = more signal;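 also: score merges 667 nm emission and signal to noise over triplicate slides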
Chain of E3 ubiquitin-protein ligase XIAP (Homo sapiens) (P98170 whole entry, looked up): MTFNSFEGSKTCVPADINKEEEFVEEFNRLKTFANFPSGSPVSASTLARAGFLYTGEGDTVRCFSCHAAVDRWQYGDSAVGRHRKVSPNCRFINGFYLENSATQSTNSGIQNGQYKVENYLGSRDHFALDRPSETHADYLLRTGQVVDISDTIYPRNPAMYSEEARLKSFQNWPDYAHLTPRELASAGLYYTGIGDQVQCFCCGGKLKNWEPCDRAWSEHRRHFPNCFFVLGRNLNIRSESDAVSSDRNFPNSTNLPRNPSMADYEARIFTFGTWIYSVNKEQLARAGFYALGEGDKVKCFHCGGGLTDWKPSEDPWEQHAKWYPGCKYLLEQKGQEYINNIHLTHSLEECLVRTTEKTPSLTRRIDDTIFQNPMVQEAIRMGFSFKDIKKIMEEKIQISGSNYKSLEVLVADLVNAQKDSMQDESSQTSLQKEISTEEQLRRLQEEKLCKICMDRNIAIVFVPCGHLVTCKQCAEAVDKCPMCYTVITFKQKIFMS

Chain of Dihydroorotate dehydrogenase (quinone), mitochondrial (Plasmodium falciparum (isolate 3D7)) (Q08210 whole entry, looked up): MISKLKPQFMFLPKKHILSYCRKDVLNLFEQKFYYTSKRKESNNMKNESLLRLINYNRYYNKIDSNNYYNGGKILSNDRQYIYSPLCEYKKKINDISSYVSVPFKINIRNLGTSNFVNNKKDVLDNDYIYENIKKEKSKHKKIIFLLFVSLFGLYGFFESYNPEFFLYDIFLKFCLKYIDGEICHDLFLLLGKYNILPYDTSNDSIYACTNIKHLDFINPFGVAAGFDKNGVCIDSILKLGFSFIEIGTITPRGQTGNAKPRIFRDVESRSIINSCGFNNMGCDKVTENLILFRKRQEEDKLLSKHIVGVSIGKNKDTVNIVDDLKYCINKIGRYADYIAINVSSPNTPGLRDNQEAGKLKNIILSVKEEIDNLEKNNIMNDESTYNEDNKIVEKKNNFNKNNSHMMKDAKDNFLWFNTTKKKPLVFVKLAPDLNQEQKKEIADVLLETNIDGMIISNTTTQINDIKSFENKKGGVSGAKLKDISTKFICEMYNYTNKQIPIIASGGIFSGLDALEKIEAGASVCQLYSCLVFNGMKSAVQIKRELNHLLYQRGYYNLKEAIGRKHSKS

| SMILES | z-score [1] | z-score [2] | z-score [3] | z-score [4] | z-score [5] | z-score [6] | z-score [7] | z-score [8] | z-score [9] | z-score [10] | z-score [11] | z-score [12] | z-score [13] | composite z-score [14] | z-score [15] | z-score [16] | z-score [17] | z-score [18] | z-score [19] | composite z-score [20] |
| --- | --- | --- | --- | --- | --- | --- | --- | --- | --- | --- | --- | --- | --- | --- | --- | --- | --- | --- | --- | --- |
| O=C1c2ccccc2[C@@]2(Cc3ccccc3N(CCN3CCOCC3)C2=O)[C@H](c2ccc(CO)cc2)N1Cc1ccccc1 | 0.668 | -0.238 | 0.402 | 0.0855 | 0.66 | 0.761 | 0.734 (inactive) | -0.605 | -0.253 | -0.273 (inactive) | -0.864 | -0.187 (inactive) | 0.757 (inactive) | -4.94 (inactive) | 0.168 (inactive) | 0.167 (inactive) | 0.839 (inactive) | 1.61 (inactive) | 0.386 | -0.278 |
| [N-]=[N+]=Nc1ccccc1C[C@@]1(C(=O)NCCN2CCOCC2)N=C(c2ccc(OCCCO)cc2)O[C@@H]1c1ccccc1 | 0.189 | -0.455 | 0.357 | -0.511 | -0.905 | 2.55 | 0.248 (inactive) | -0.293 | -1.35 | -0.524 (inactive) | -0.139 | -4.41 (inactive) | -0.599 (inactive) | 0.842 (inactive) | -0.347 (inactive) | -0.0653 (inactive) | 0.655 (inactive) | 0.745 (inactive) | -0.125 | 0.0831 |
| C#CCN(CC1=CCCCC1)[C@H](c1ccccc1Br)[C@@H](O)Cc1ccccc1 | -0.101 | 0.109 | 0.455 | -2.26 | -4 | -1.05 | -0.352 (inactive) | -1.08 | -0.635 | 1.2 (inactive) | 1.47 | -2.52 (inactive) | 1.05 (inactive) | 0.0019 (inactive) | 0.236 (inactive) | 0.404 (inactive) | 0.657 (inactive) | 0.406 (inactive) | -0.486 | -0.209 |
| CC[C@@H]1C=C(C(=O)O)[C@H](c2ccco2)N1S(=O)(=O)c1ccc(C)cc1 | -0.364 | -0.538 | 0.186 | -0.019 | -0.29 | -0.0247 | -1.25 (inactive) | 0.604 | -1.26 | -0.68 (inactive) | -0.456 | 0.538 (inactive) | -0.283 (inactive) | 0.267 (inactive) | 0.449 (inactive) | -0.0109 (inactive) | -0.721 (inactive) | 0.34 (inactive) | -0.88 | 0.124 |
| C=CCNC(=O)[C@H]1[C@@H]2C(=O)O[C@@H](c3ccccc3)[C@@H](c3ccccc3)N2[C@@H](c2ccc(OCCO)cc2)[C@]12C(=O)Nc1ccc(C#CC3=CCCCC3)cc12 | -1.03 | 1.66 | -1.17 | -1.99 | -3.64 | -1.43 | 2.5 (inactive) | -1.13 | -1.32 | -0.829 (inactive) | 0.735 | 2.06 (inactive) | -1.21 (inactive) | 0.472 (inactive) | 0.269 (inactive) | 2.97 (inactive) | 0.0358 (inactive) | -0.198 (inactive) | -2.77 | 0.0435 |
| N#Cc1ccc(NN2C(C(O)c3c(F)cccc3Cl)C=CC3C(=O)N(c4ccccc4)C(=O)C32)cc1 (stereo not given) | 0.212 | -0.684 | 0.0972 | -0.0928 | -0.91 | -1.41 | -1.82 (inactive) | -0.275 | -0.0893 | -0.0273 (inactive) | -1.31 | 0.566 (inactive) | -0.392 (inactive) | 1.67 (inactive) | 1.01 (inactive) | -0.0762 (inactive) | -0.731 (inactive) | -0.445 (inactive) | -0.739 | 0.585 |
| COc1ccc([Si](C)(C)[C@H]2[C@H](CCn3cc([C@H](O)c4ccccc4)nn3)O[C@@]3(C(=O)N(Cc4cccc(N5CCOC5=O)c4)c4ccccc43)[C@@H]2C)cc1 | 0.377 | 0.283 | 0.243 | -1.32 | -0.332 | -0.242 | -0.537 (inactive) | -0.463 | -0.637 | -1.06 (inactive) | -0.332 | 0.548 (inactive) | -1.59 (inactive) | -0.351 (inactive) | 1.43 (inactive) | 1.18 (inactive) | 0.196 (inactive) | 0.0133 (inactive) | -0.754 | -0.117 |
| O=C1O[C@H](c2ccccc2)[C@H](c2ccccc2)N2[C@H]1[C@@H](C(=O)N1CCN(c3ncccn3)CC1)[C@]1(C(=O)Nc3ccc(C#CC4=CCCCC4)cc31)[C@H]2c1ccc(O)cc1 | 0.645 | 0.301 | 0.469 | -0.36 | -1.91 | -1.49 | 1.44 (inactive) | -0.745 | -0.75 | -0.526 (inactive) | 1.03 | 0.866 (inactive) | 0.0054 (inactive) | -0.457 (inactive) | 0.902 (inactive) | 2.46 (inactive) | 0.105 (inactive) | 0.557 (inactive) | -0.441 | -0.0559 |
| C[N+](C)(C)CCCC[C@@H]1NC(=O)[C@@H]2C[C@H](C(=O)NCCCCCN)[C@H](c3cccc(OCCO)c3)N2C1=O | 1.53 | 0.698 | 1.45 | 0.423 | 0.16 | 1.03 | -0.117 (inactive) | 0.0947 | -0.198 | 0.0718 (inactive) | -0.85 | -0.749 (inactive) | -1.23 (inactive) | -0.76 (inactive) | 0.131 (inactive) | 0.527 (inactive) | 0.0148 (inactive) | 0.597 (inactive) | 0.0758 | 0.191 |
